Source: PubChem BioAssay (NCATS)
Inconclusive results are not listed. Activity calls are given as the source filed them. Calls come from the whole dose curve; as a rule, active = well fitted inhibition curve with a large enough effect; inconclusive = small, poorly fitted or top-dose-only effect; inactive = flat fitted curve, though single readings scatter.

Experiments:
Experiment in all cases: qHTS profiling for inhibitors of Plasmodium falciparum proliferation (AID 504749); note: nearly all actives have a fitted effect of over 60% in size
Settings in all cases: P. falciparum in erythrocytes, SYBR Green DNA, 72 h; series mostly up to 28.7 µM
GB4 = tested on: GB4
Summary of the method: (§1)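 Parasite proliferation within erythrocytes, 72 h exposure. Endpoint: SYBR Green I fluorescence after overnight lysis at room temperature. Controls: 0.29 uM artemisinin, DMSO.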

ICS = tested on: ICS
Summary of the method: as §1

N140 = tested on: N140
Summary of the method: as §1

P93_24 = tested on: P93_24
Summary of the method: as §1

P94_40 = tested on: P94_40
Summary of the method: as §1

PAD = tested on: PAD
Summary of the method: as §1

PC15 = tested on: PC15
Summary of the method: as §1

PC26 = tested on: PC26
Summary of the method: as §1

HB3 = tested on: HB3
Summary of the method: as §1

JCK = tested on: JCK
Summary of the method: as §1

Measured: Potency
Potency is the fitted concentration of half-maximal effect.

CCCCCCCCCCCCCCCC[N+](C)(C)Cc1ccccc1
active: GB4 5.36 µM | ICS 2.82 µM | N140 14.1 µM | P93_24 1.12 µM | P94_40 1.58 µM | PAD 5.62 µM | PC15 7.94 µM | PC26 9.53 µM

Nc1c2ccccc2nc2ccccc12
active: GB4 10.7 µM | ICS 7.94 µM | N140 5.01 µM | P93_24 7.08 µM | P94_40 5.62 µM | PAD 7.94 µM | PC15 11.2 µM | PC26 15.1 µM

O=S(=O)(O)c1ccc2nc(-c3ccccc3)[nH]c2c1
inactive: all assays above

CN1CCCN(C(c2ccccc2)c2ccc(Cl)cc2)CC1 (centres undefined)
active: GB4 13.5 µM | ICS 8.91 µM | N140 10 µM | P93_24 7.08 µM | PAD 5.62 µM

CCCCCCCCCCCCCC[N+](C)(C)C
active: GB4 5.36 µM | HB3 6.31 µM | ICS 2.51 µM | N140 6.31 µM | P93_24 5.01 µM | P94_40 6.31 µM | PAD 10 µM | PC26 6.01 µM

O=C(Nc1ccc(Cl)cc1)Nc1ccc(Cl)c(Cl)c1
active: GB4 2.39 µM | HB3 11.2 µM | ICS 0.631 µM | JCK 10 µM | N140 2 µM | P93_24 3.55 µM | P94_40 2.82 µM | PAD 2.24 µM | PC15 2.51 µM | PC26 1.51 µM

Nc1ccc2cc3ccc(N)cc3nc2c1
active: GB4 13.5 µM | ICS 2.82 µM

CCCCCCCCCCCCCCCC[n+]1ccccc1
active: GB4 3.38 µM | ICS 2.51 µM | N140 8.91 µM | P93_24 7.94 µM | P94_40 8.91 µM | PAD 12.6 µM | PC15 10 µM | PC26 12 µM

Nc1ncnc2nc[nH]c12
inactive: all assays above

CC(NCCC(c1ccccc1)c1ccccc1)c1ccccc1 (centres undefined)
active: GB4 15.1 µM | HB3 10 µM | ICS 2.24 µM | N140 11.2 µM | P93_24 12.6 µM | P94_40 11.2 µM | PAD 12.6 µM | PC15 11.2 µM | PC26 8.49 µM

CN1CCC(Nc2ncc3ncnc(Nc4ccc(F)c(Cl)c4)c3n2)CC1
active: GB4 13.5 µM | ICS 6.31 µM | JCK 7.94 µM | N140 10 µM | P93_24 7.08 µM | P94_40 8.91 µM

O=[N+]([O-])c1ccc(O)c2ncccc12
active: GB4 15.1 µM | ICS 12.6 µM
inactive: PAD | PC15 | PC26
